The values that follow come from PubChem BioAssay (NCATS).

A short description of assay [1]: qHTS of pediatric cancer cell lines to identify multiple opportunities for drug repurposing: Primary screen for DAOY cells (AID 1347090). Further: nearly all actives have a fitted effect of over 55% in size. A digest of the protocol: (§1)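 Viability measured as metabolically active cells via CellTiter-Glo luminescence following 48 hours of compound exposure, 11-point dilutions in confirmatory testing. 500-1,000 cells/well plated 5 hours before dosing; controls were DMSO and 2.3 µM bortezomib.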

A short description of assay [2]: qHTS of pediatric cancer cell lines to identify multiple opportunities for drug repurposing: Primary screen for SJ-GBM2 cells (AID 1347091). An outline of the steps:
as §1
For orientation: In qHTS, concentration-response curves come from the screen itself.

A short description of assay [3]: qHTS of pediatric cancer cell lines to identify multiple opportunities for drug repurposing: Primary screen for A673 cells (AID 1347092). Further: nearly all actives have a fitted effect of over 45% in size. An outline of the steps:
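Cells are plated, rested 5 h, dosed by pintool, incubated 48 h, then lysed with CellTiter-Glo and read by luminescence. DMSO is the neutral control; bortezomib at 2.3 uM final is the positive control.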

A short description of assay [4]: qHTS of pediatric cancer cell lines to identify multiple opportunities for drug repurposing: Primary screen for SK-N-MC cells (AID 1347093). A digest of the protocol:
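Metabolically active cells were quantified by ATP-dependent luminescence (CellTiter-Glo, 15 min at room temperature) following 48 h treatment. Cells had been plated at 500-1,000 per well and settled for 5 h beforehand.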

The nature of assay [5]: qHTS of pediatric cancer cell lines to identify multiple opportunities for drug repurposing: Primary screen for BT-37 cells (AID 1347094). An outline of the steps:
(§2)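 Readout: CellTiter-Glo luminescence, 48 h treatment. Controls DMSO (neutral) and bortezomib 2.3 µM final (positive). Potency and efficacy taken from primary-screen concentration-response curves.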

Assay [6] can be described thus: qHTS of pediatric cancer cell lines to identify multiple opportunities for drug repurposing: Primary screen for NB-EBc1 cells (AID 1347095). An outline of the steps: as §2
A short description of assay [7]: qHTS of pediatric cancer cell lines to identify multiple opportunities for drug repurposing: Primary screen for Saos-2 cells (AID 1347097). Further: nearly all actives have a fitted effect of over 40% in size. A digest of the protocol:
as §2

Assay [8] in a line: qHTS of pediatric cancer cell lines to identify multiple opportunities for drug repurposing: Primary screen for SK-N-SH cells (AID 1347098). Further: nearly all actives have a fitted effect of over 65% in size. A digest of the protocol:
(§3)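 Cells (500-1,000/well) rested 5 h, then received compounds for 48 h; metabolically active cells were measured by CellTiter-Glo luminescence. Final concentrations spanned up to 46 µM (MIPE, 11-point) or 0.59 nM-46 µM (NPC, 8-point) in primary screens, 11-point in follow-ups.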

Assay [9] is described as follows: qHTS of pediatric cancer cell lines to identify multiple opportunities for drug repurposing: Primary screen for NB1643 cells (AID 1347099). Further: nearly all actives have a fitted effect of over 50% in size. An outline of the steps: as §2
Assay [10] in a line: qHTS of pediatric cancer cell lines to identify multiple opportunities for drug repurposing: Primary screen for BT-12 cells (AID 1347101). Further: nearly all actives have a fitted effect of over 25% in size. A digest of the protocol: as §3
Assay [11] can be described thus: qHTS of pediatric cancer cell lines to identify multiple opportunities for drug repurposing: Primary screen for Rh18 cells (AID 1347102). Further: nearly all actives have a fitted effect of over 65% in size. A digest of the protocol: (§4)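 Viability after 48 h compound treatment at 37C, 500-1,000 cells/well, read as ATP luminescence with CellTiter-Glo. Primary screens used 11-point (MIPE, 0.78 nM-46 µM) or 8-point (NPC, 0.59 nM-46 µM) final concentrations; follow-up screens used 11-point dilutions.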

Assay [12] in a line: qHTS of pediatric cancer cell lines to identify multiple opportunities for drug repurposing: Primary screen for OHS-50 cells (AID 1347103). Further: nearly all actives have a fitted effect of over 40% in size. A digest of the protocol:
as §3

Assay [13] is described as follows: qHTS of pediatric cancer cell lines to identify multiple opportunities for drug repurposing: Primary screen for U-2 OS cells (AID 1347096). Further: nearly all actives have a fitted effect of over 50% in size. An outline of the steps:
as §4

Assay [14] is described as follows: qHTS of pediatric cancer cell lines to identify multiple opportunities for drug repurposing: Primary screen for LAN-5 cells (AID 1347100). An outline of the steps:
as §4

The nature of assay [15]: qHTS of pediatric cancer cell lines to identify multiple opportunities for drug repurposing: Primary screen for RD cells (AID 1347104). Further: nearly all actives have a fitted effect of over 55% in size. A digest of the protocol: as §2

SMILES strings stand for the structures. Results filed as inconclusive are left out. Active and inactive are the calls of the source. The call rests on the fitted dose curve; in most records, active means well fitted curve in the direction sought with a large enough effect; inconclusive means small, poorly fitted or top-dose-only effect, or another doubt; inactive means no such curve, though single readings can be large; an effect the other way counts as inactive or inconclusive.
Potency means the concentration at half of the fitted maximal effect.

Take `COc1cccc2nc(-c3cccs3)nc(NN3C(=O)C=C(C)C3=O)c12`: the Potency in assay [1] was 2.35 µM (active); in assay [2], 0.935 µM (active); in [3], 2.35 µM (active); in assay [4], 0.0148 µM (active); in assay [5] it was 0.863 µM (active); in [6] it was 0.332 µM (active). For the same molecule, the Potency is 0.743 µM (active) in assay [7]; 0.271 µM (active) in assay [8]; 0.743 µM (active) in [9]; 2.73 µM (active) in [10]; 5.26 µM (active) in assay [11]; 1.72 µM (active) in assay [12].

Consider `O=C(Cc1ccc(-c2ccc(OCCN3CCOCC3)cc2)cn1)NCc1ccccc1`, for which the Potency is 0.0372 µM (active) in assay [1]; 0.0187 µM (active) in assay [2]; 0.0235 µM (active) in assay [3]; 0.0685 µM (active) in assay [5]; 3.72 µM (active) in assay [13]; 0.0148 µM (active) in assay [7]. Also, the Potency in assay [8] is 6.81 µM (active); in assay [9], 0.0833 µM (active); in [14], 0.0093 µM (active); in assay [10], 0.0385 µM (active); in [11] it was 13.2 µM (active); in [12] it was 0.0306 µM (active). Besides, in [15], the Potency is 0.0526 µM (active).

Take `CCN(CC)CCCCNc1ncc2cc(-c3cc(OC)cc(OC)c3)c(NC(=O)NC(C)(C)C)nc2n1`: the Potency entry in [1] and in [9] was “inactive” in each case. Also, the Potency in assay [2] is 14.8 µM (active); in assay [3], 18.7 µM (active); in assay [4] it was 23.5 µM (active); in assay [5] it was 19.3 µM (active); in assay [8] it was 6.81 µM (active); in assay [14], 18.7 µM (active). In addition, the Potency was 24.3 µM (active) in assay [10], 13.2 µM (active) in [11], 24.3 µM (active) in assay [12] and 16.6 µM (active) in assay [15].

Turning to `COCCOc1ccc2c(c1)ncn2-c1ccc2cccc(N3CCC(N)CC3)c2n1`, the Potency in assay [1] was 23.5 µM (active); in assay [2] it was 11.8 µM (active); in assay [3] it was 4.69 µM (active); in assay [5], 24.3 µM (active); in [6], 23.5 µM (active); in assay [7], 18.7 µM (active). Further, the Potency is 21.5 µM (active) in assay [8]; 23.5 µM (active) in assay [9]; 9.35 µM (active) in assay [14]; 27.3 µM (active) in assay [10]; 26.4 µM (active) in assay [11]; 19.3 µM (active) in assay [12]. Besides, the Potency in assay [15] is 29.6 µM (active).

Turning to `O=C(CCCCCCC(=O)Nc1ccc([C@H]2O[C@@H](CSc3nc(-c4ccccc4)c(-c4ccccc4)o3)C[C@@H](c3ccc(CO)cc3)O2)cc1)NO`, the Potency in assay [1] is 11.8 µM (active); in assay [2], 14.8 µM (active); in assay [3], 4.69 µM (active); in assay [4] it was 8.33 µM (active); in [5] it was 15.3 µM (active); in [8] it was 27.1 µM (active). The Potency in [9] is 7.43 µM (active); in assay [10] it was 21.7 µM (active); in assay [11] it was 10.5 µM (active); in assay [12] it was 15.3 µM (active). For the same molecule, the Potency result in [13] and in assay [7] was “inactive” in each case.

With `Cc1cc(C(=O)N2CCN(c3cccc(Cl)c3)CC2)n(-c2ccccc2)n1`, the Potency in [1] is 0.743 µM (active); in assay [2], 0.118 µM (active); in assay [3], 0.59 µM (active); in [4], 0.118 µM (active); in assay [5] it was 6.11 µM (active); in [6], 0.0662 µM (active). Also, the Potency in assay [7] was 0.118 µM (active); in assay [10] it was 6.85 µM (active); in [12], 1.37 µM (active). Besides, the Potency result in assay [11] was “inactive”.

Turning to `O=C(Nc1cn[nH]c1-c1nc2ccc(CN3CCOCC3)cc2[nH]1)NC1CC1`, the Potency in assay [1] was 3.72 µM (active); in [2], 0.59 µM (active); in [3], 1.48 µM (active); in assay [4], 0.059 µM (active); in [5], 12.2 µM (active); in assay [13], 4.69 µM (active). Besides, the Potency in [7] is 0.935 µM (active); in [8] it was 0.242 µM (active); in [9] it was 5.26 µM (active); in assay [14], 0.0105 µM (active); in assay [10], 7.69 µM (active); in [11], 0.935 µM (active). Also, the Potency in assay [12] was 1.53 µM (active); in assay [15], 5.9 µM (active).

Turning to `Nc1ncnc2c1c(-c1cccc(OCc3ccccc3)c1)cn2C1CC(CN2CCCC2)C1` (stereo not given), the Potency entry in assay [1] is “inactive”. Further, the Potency was 20.9 µM (active) in assay [2]; 18.7 µM (active) in [3]; 0.662 µM (active) in assay [4]; 4.69 µM (active) in assay [6]; 0.743 µM (active) in assay [7]; 21.5 µM (active) in assay [8]. For the same molecule, the Potency in [9] is 4.18 µM (active); in assay [14], 1.32 µM (active); in assay [10], 27.3 µM (active); in assay [11], 18.7 µM (active); in assay [12], 0.432 µM (active); in [15] it was 5.26 µM (active).

Consider `C[C@@H]1COC(Nc2ccc3ncnc(Nc4ccc(OCc5nccs5)c(Cl)c4)c3c2)=N1`, for which the Potency was 0.935 µM (active) in assay [1]; 23.5 µM (active) in assay [2]; 0.935 µM (active) in assay [3]; 24.3 µM (active) in assay [5]; 2.64 µM (active) in assay [6]; 29.6 µM (active) in assay [7]. Moreover, the Potency in assay [9] was 4.69 µM (active); in assay [14], 16.6 µM (active); in assay [10], 24.3 µM (active); in assay [12], 21.7 µM (active); in assay [15] it was 14.8 µM (active).

In the case of `COc1cc(=C2C=c3ccccc3=N2)[nH]c1=Cc1[nH]c(C)cc1C`, the Potency in assay [1] is 14.8 µM (active); in assay [2], 1.18 µM (active); in assay [3], 4.69 µM (active); in [4], 3.72 µM (active); in assay [5], 7.69 µM (active); in [6], 0.743 µM (active). The Potency is 4.69 µM (active) in [7]; 19.2 µM (active) in assay [8]; 14.8 µM (active) in [9]; 5.9 µM (active) in [14]; 6.85 µM (active) in assay [10]; 7.69 µM (active) in [12]. Further, the Potency in [15] was 2.96 µM (active).

Take `Cn1cncc1[C@@](N)(c1ccc(Cl)cc1)c1ccc2c(c1)c(-c1cccc(Cl)c1)cc(=O)n2C`: the Potency in assay [1] is 14.8 µM (active); in assay [2], 20.9 µM (active); in assay [3], 23.5 µM (active); in [4], 1.66 µM (active); in [5] it was 21.7 µM (active); in [6], 11.8 µM (active). For the same molecule, the Potency was 18.7 µM (active) in assay [7]; 8.57 µM (active) in [8]; 18.7 µM (active) in assay [9]; 21.7 µM (active) in [10]; 16.6 µM (active) in [11]; 7.69 µM (active) in assay [12]. Moreover, the Potency in assay [15] was 16.6 µM (active).

Consider `CC=CC1=C(C(=O)O)N2C(=O)[C@H](NC(=O)[C@H](N)c3ccc(O)cc3)[C@@H]2SC1`, for which the Potency result in assay [1], in assay [2], in [6], in [13] and in [15] was “inactive” throughout. For the same molecule, the Potency in assay [3] was 0.935 µM (active); in [4], 23.5 µM (active); in [8], 19.2 µM (active); in [9], 20.9 µM (active).
